p53 reactivator: mutant p53 re-activation in reporter cells | H1299 p53-A138V BP100-luciferase reporter, luminescence, 24 h | 320,000 tested, 0.063% active | Potency, µM (doses to about 92.2 µM), without a hit: top-dose activity change, positive = activation, actives largely listed as activators | AID 504706; further: potency means the concentration at half of the fitted maximal effect; % of control where 0% means no effect; nearly all actives have a fitted effect of over 45% in size
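p53-null H1299 cells stably carrying temperature-sensitive p53-A138V and a BP100-luciferase reporter were pinned with compounds (4-point, 1:5 series) and held 24 hrs at 37 deg C. Luminescence was read 10 min after detection reagent.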
ELG1 DNA repair: inhibitors of ELG1-dependent DNA repair in HEK293T cells. Potency, µM (doses to about 46.1 µM), for inactives: at the highest dose activity change, negative = inhibition, most hits filed as inhibitors. HEK293T ELG1-luciferase reporter, luminescence, 16 h; DNA damage induced by 5-fluorouridine. 330,000 tested, 2.3% active; further: potency means the concentration at half of the fitted maximal effect; on the % scale 0 is the no-effect control and ±100 the full control effect; nearly all actives have a fitted effect of over 55% in size
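HEK293T cells expressing luciferase-tagged ELG1 (2,000/well) received 5-Fluorouridine plus compound or DMSO for 16 hr at 37 °C. Luciferase was read by ONE-Glo luminescence after 30 min at room temperature.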
BRCA1 expr act: activators of BRCA1 expression | MCF7-BRCA1-FFLuc reporter, luminescence, 48 h; response scale: scaled: vehicle 0%, 10 µM genistein 100% | Potency, µM (highest dose often 46.1 µM), for inactives: at the top dose activation, most hits filed as activators | 380,000 tested, 1.1% active; further: potency means the concentration at half of the fitted maximal effect; nearly all actives have a fitted effect of over 80% in size
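Reporter cells (MCF7, BRCA1 promoter-firefly luciferase) received library compounds across a concentration series for 48 h. End-point luminescence was measured and concentration-effect curves derived after normalization.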
VP16 counter: Gal4-VP16 reporter inhibition counter-screen; Potency, µM (doses to about 53.6 µM), for the others: at the top dose activity, negative = inhibition, actives largely listed as inhibitors; AID 2546; 310,000 tested, 3.5% active; Drosophila S2 Gal4-VP16 UAS-luciferase, luminescence, 20 h;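 further: Gal4-VP16 expression switched on by copper sulfate through the metallothionein promoter; potency means the concentration at half of the fitted maximal effect; on the % scale 0 is the no-effect control and ±100 the full control effect; nearly all actives have a fitted effect of over 50% in size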
RORg inh: ROR gamma (mouse) transcription inhibition. Potency, µM (series often up to 53.6 µM), without a hit: at the highest dose activity change, negative = inhibition, hits mostly inhibitors. Drosophila S2 Gal4-RORgamma UAS-luciferase reporter, 20 h. P51450. AID 2551. 310,000 tested, 5.4% active; further: potency means the concentration at half of the fitted maximal effect; on the % scale 0 is the no-effect control and ±100 the full control effect; nearly all actives have a fitted effect of over 60% in size
Target sequence (P51450 whole entry, looked up, the tested form may be a part): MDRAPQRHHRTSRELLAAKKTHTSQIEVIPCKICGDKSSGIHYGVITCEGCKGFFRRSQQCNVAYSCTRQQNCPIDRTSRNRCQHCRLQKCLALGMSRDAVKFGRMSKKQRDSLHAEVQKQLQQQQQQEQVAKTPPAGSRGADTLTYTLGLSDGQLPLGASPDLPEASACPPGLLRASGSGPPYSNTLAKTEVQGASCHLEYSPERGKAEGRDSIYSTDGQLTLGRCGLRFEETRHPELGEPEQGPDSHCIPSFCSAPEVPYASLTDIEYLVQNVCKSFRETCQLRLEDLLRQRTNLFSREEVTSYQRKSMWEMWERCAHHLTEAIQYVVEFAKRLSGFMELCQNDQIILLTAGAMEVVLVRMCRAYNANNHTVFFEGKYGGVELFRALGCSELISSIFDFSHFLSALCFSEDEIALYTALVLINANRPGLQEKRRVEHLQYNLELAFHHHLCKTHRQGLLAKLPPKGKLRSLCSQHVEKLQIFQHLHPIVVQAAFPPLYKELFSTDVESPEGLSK
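Read-out: Photinus luciferase luminescence; inhibitors lower reporter signal. Insect Schneider cells with Gal4-ROR gamma fusion under metallothionein promoter, UAS reporter; 700 uM final copper sulfate induction, 20 hr, ambient temperature.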
Giardia killer: Giardia lamblia killing. Giardia lamblia trophozoite viability. activity change, % at 7.66 µM, hits read low. 340,000 tested, 0.15% active; in the data active means activity change below about -80%; inconclusive means between about -30% and that limit;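 further: parasites exposed to compound for two days anaerobically before the ATP read; on the % scale 0 is the no-effect control and ±100 the full control effect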
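Media and compound were dispensed first, then trophozoites at 100 cells/well; plates sat 48 hrs at 37 deg C without oxygen before ATP luminescence reagent was added and read after 15-30 min at room temperature.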
Starred values were filed as active, the others as inactive; u = inconclusive; x = no result shown. A selection: hits, their analogues and other compounds. The true share with any hit is near 7.6%. Unless noted, the call rests on the fitted dose curve; in most records, active means well fitted curve in the direction sought with a large enough effect; inconclusive means small, poorly fitted or top-dose-only effect, or another doubt; inactive means no such curve, though single readings can be large; an effect the other way counts as inactive or inconclusive.

SMILES	p53 reactivator	ELG1 DNA repair	BRCA1 expr act	VP16 counter	RORg inh	Giardia killer
Oc1ccc(-c2csc(Nc3ncccn3)n2)c(O)c1	0%	u	4.5µM*	-13%	0%	-3
CCCCOc1ccc(C(=O)NCC(=O)NCC(c2ccco2)N2CCCCC2)cc1 (stereo not drawn)	0%	-7%	-9%	x	x	6
CC(C)NC(=S)N=Nc1c(O)[nH]c2ccc([N+](=O)[O-])cc12	12%	-19%	-56%	1%	-7%	u
CCCCn1c(SCC(=O)Nc2nnc(C)s2)nc2c1c(=O)n(C)c(=O)n2C	16%	9%	12%	-7%	-1%	-23
N#Cc1ccc(OCC(=O)NC2=NCCS2)cc1	7%	25%	41%	-9%	35%	-14
CC(=O)Nc1nnc(-c2c(-c3ccccc3Cl)noc2C)o1	-10%	-27%	-9%	18µM*	5µM*	9
Cc1ccc(OC(=O)NC2CCS(=O)(=O)C2)cc1C (stereo not drawn)	-7%	2%	-1%	1%	-5%	-2
CCCCC(=O)NNC(=S)NC(=O)c1ccc([N+](=O)[O-])cc1	6%	u	-3%	11µM*	2.5µM*	u
O=C(NC(=S)Nc1ccccc1)c1ccc(Br)o1	20%	u	65%	0%	3.2µM*	0
Cc1ccc(C(=O)Nc2ccccc2C(=O)NCc2ccco2)cc1S(=O)(=O)N1CCCCC1	-3%	12µM*	-59%	u	-7%	-7
O=C(CSc1nnnn1C1CCCC1)N1CCN(C(=O)c2ccco2)CC1	-6%	22%	0%	0%	-39%	4
O=c1c2ccccc2[nH]c(=S)n1CCN1CCc2ccccc2C1	-6%	9%	-38%	u	11µM*	-27
CC(NS(=O)(=O)c1ccc2ccccc2c1)c1ccccn1 (stereo not drawn)	-4%	4%	12%	x	x	-3
CCn1cc(C(=O)NCc2ccco2)c(=O)c2cc(S(=O)(=O)N3CCCCCC3)ccc21	-8%	4.6µM*	-56%	u	-66%	7
Cc1ccc(-c2nnn(CCC(=O)NC(C)(C)C)n2)cc1	u	u	14µM*	2%	u	-1
COC(=O)c1[nH]c2ccccc2c1NC(=O)CN1CCN(Cc2ccc3c(c2)OCO3)CC1	-8%	4.6µM*	-34%	-6%	1%	4
COc1cccc(-c2cc3nc(NCCN4CCCC4)n(C)c(=O)c3s2)c1	x	x	5%	x	x	x
Cc1cc(C)nc(/N=c2/ssnc2Cl)c1	1%	u	-64%	u	20µM*	-11
COC(=O)c1ccccc1NC(=S)N1CCN(c2ccccc2)CC1	-2%	-7%	13%	0%	-23%	-3
O=c1[nH]cc(N=Cc2cc([N+](=O)[O-])ccc2O)c(=O)[nH]1	-22%	-3%	x	-1%	-23%	x
Cn1c(=O)[nH]c(=O)c2c1nc(CN1CCN(c3ccc(F)cc3)CC1)n2CCCc1ccccc1	2%	u	-39%	-8%	20%	8
Cn1c(C(=O)NCCCN2CCc3ccccc3C2)cc2c(=O)n(C)c3ccccc3c21	4%	13%	-8%	-7%	-18%	u
CN(C(=O)c1cccc(NC(=O)Cc2ccc(NC(=O)C3CCCN(C(=O)CCc4ccccc4)C3)cc2)c1)C1CCCCC1 (stereo not drawn)	x	x	-57%	x	x	-4
Cc1nnc(NC(=O)CSc2nnc(Cc3ccccc3)n2Cc2ccccc2)s1	x	x	-25%	-6%	24%	0
O=C(NCCC1=CCCCC1)c1ccc([N+](=O)[O-])cc1	u	u	u	u	u	14
SMILES	p53 reactivator	ELG1 DNA repair	BRCA1 expr act	VP16 counter	RORg inh	Giardia killer
CN(C)S(=O)(=O)c1ccc(C(=O)Nc2ccc(S(=O)(=O)NC3=NCCCCC3)cc2)cc1	-5%	-2%	-15%	3%	-3%	2
Oc1ccc(/C=N/Nc2nc(N3CCCCCC3)nc(N3CCCCCC3)n2)c(O)c1	-11%	u	-88%	u	16µM*	-11
COc1ccc(CCN(C)C(=O)c2cc(-c3ccccc3)nc3ccccc23)cc1OC	2%	u	-18%	8%	u	-3
CCOC(=O)c1cc2cc(OC)ccc2nc1C	3%	u	30%	-14%	u	2
S=C(N/N=C/c1cccs1)NC1CC2CCC1C2 (stereo not drawn)	12%	0%	-20%	3.2µM*	0.79µM*	8
CCCCNC(=O)N1CCN(C(c2ccccc2)c2ccccc2)CC1	-3%	-12%	-19%	13%	-39%	1
COCCN(C(=O)CSc1nnc(-c2cccc(C)c2)n1C)c1c(N)n(Cc2ccccc2)c(=O)[nH]c1=O	0%	9%	17%	7%	-8%	0
COc1ccc(C2=NN(C(=O)CCC(=O)O)C(c3cccs3)C2)cc1 (stereo not drawn)	1%	0%	4%	-4%	-15%	-16
Cc1ccc(CN(Cc2cc3cc4c(cc3[nH]c2=O)OCCO4)Cc2nnnn2Cc2ccco2)cc1	-4%	23µM*	-63%	2%	2%	-6
CCCOc1cc(N(CC)CC)ccc1/C=C(/C#N)c1nc2ccc(C)cc2[nH]1	33%	4.6µM*	-58%	-1%	2%	5
CNC(=S)N1N=C(c2ccc(Br)cc2)CC1c1ccc(Br)cc1 (stereo not drawn)	-3%	5.8µM*	-9%	3%	-23%	-5
CC(=O)N(C)C1=C(N2CCOCC2)C(=O)c2ccccc2C1=O	-40%	u	-94%	u	8.9µM*	-26
Cc1ccccc1N1CCN(C(=S)c2ccccc2)CC1	4%	-7%	-3%	-9%	u	-20
C(=NOCc1ccccc1)c1cccnc1	x	x	u	x	x	-4
Cc1sc2ncnc(Sc3ccccc3C(=O)Nc3ccc(Br)cc3)c2c1C	14%	u	-25%	8.9µM*	10µM*	-11
CCOc1ccc(C(C)NC(=S)NCc2ccc(Cl)cc2)cc1 (stereo not drawn)	-8%	u	-30%	13µM*	0.79µM*	-3
CCOc1ccc(NC(=O)[C@H](Cc2ccccc2)N2Cc3ccccc3C2=O)cc1	x	x	9%	x	x	x
COc1ccc(C(=O)O/N=C(\N)c2ccc(Cl)cc2)cc1	u	u	2.5µM*	-16%	-2%	3
CC1=C(C)CC(C(=O)NCCc2ccc(F)cc2)C(C(=O)O)C1 (stereo not drawn)	x	-2%	24%	-7%	-26%	-12
CCN(CC)c1ccc2nc3c4ccccc4c(=O)cc-3oc2c1	x	u	0.89µM*	22%	-21%	-12
CC(=O)c1cccc(Nc2ccc(Br)cc2)c1	x	x	10µM*	x	x	x
O=C(NC(=S)Nc1ccc2nc[nH]c2c1)c1ccccc1	u	u	4µM*	u	32%	-9
S=C1SCN(Cc2cccnc2)CN1Cc1ccccc1	6%	0%	5%	6.3µM*	3.2µM*	3

Bioassay records (PubChem)
